According to the supplement of paper PMC11001985:
Unmarked numbers belong to inactive results.

Target: ATP1B3 (UniProt P54709)
Assay: lysine labeling ratio R10:1 (500 µM / 50 µM probe), SILAC-ABPP in living cells; higher = lower intrinsic lysine reactivity toward the probe, active = 2 or less
Details: HeLa, probe concentrations 500 vs 50 µM
Experimental: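 Living HeLa cells (SILAC light/heavy) in PBS at room temperature were labeled with 50 µM versus 500 µM of the lysine-reactive, reductant-cleavable probe OPA-S-S-alkyne (SILAC labeling time not stated). Probe-modified peptides were CuAAC-biotinylated, captured on neutravidin and eluted with DTT/IAA, then quantified by LC-MS/MS. R = median peptide ratio per lysine (500/50 µM), combined over 3 forward and 3 reverse SILAC replicates. Ratios are capped at 20; R < 2 = hyper-reactive.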

Chain of ATP1B3 (P54709 whole entry): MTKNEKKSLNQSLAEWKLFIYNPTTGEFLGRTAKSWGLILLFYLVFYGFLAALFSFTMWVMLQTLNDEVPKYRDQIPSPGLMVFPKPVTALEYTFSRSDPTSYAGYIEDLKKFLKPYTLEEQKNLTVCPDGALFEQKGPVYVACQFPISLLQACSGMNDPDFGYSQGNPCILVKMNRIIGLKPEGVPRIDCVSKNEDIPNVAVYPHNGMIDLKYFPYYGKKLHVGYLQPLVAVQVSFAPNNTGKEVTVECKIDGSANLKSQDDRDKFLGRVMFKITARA

SMILES: C#CCNC(=O)CCSSCCC(=O)NCCc1ccc(C=O)c(C=O)c1
- lysine labeling ratio R10:1 (lysine site: K182): 5.21
- lysine labeling ratio R10:1 (lysine site: K220): 0.695 (active)
- lysine labeling ratio R10:1 (lysine site: K259): 3.28
- lysine labeling ratio R10:1 (lysine site: K266): 2.22
- lysine labeling ratio R10:1 (lysine site: K274): 9.2
